According to PubChem BioAssay (NCI):
“And” between values parts separate entries of the source, which are not always exact repeats. Equal values may be shown once. The panel holds about 83,000 compounds, 20% with a hit somewhere; the sample as a whole holds those more often.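 Assay: single dose, 48 h. Readout: percent growth (0 = no net growth; negative = cell death). Active: <10.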 The source made the active and inactive calls.

Tests used:
Assay in all cases: NCI-60 one-dose screen, 48 h (100 = growth as untreated, 0 = no growth, -100 = all killed)
T-47D breast = system: T-47D breast
BT-549 breast = system: BT-549 breast
MDA-MB-435 melanoma = system: MDA-MB-435 melanoma
SW-620 colon = system: SW-620 colon
MCF7 breast = system: MCF7 breast
HCT-116 colon = system: HCT-116 colon
HCC-2998 colon = system: HCC-2998 colon
KM12 colon = system: KM12 colon

Measured: growth

COc1cc([C@@H]2c3cc4c(cc3[C@H](O)[C@H]3COC(=O)[C@@H]23)OCO4)cc(OC)c1OC
inactive: T-47D breast; 10 µM unless noted 40.1% and 71.1% | BT-549 breast; 10 µM unless noted 22.3%
18.4% (inactive) and 5.61% (active): MCF7 breast; 10 µM unless noted
active: MDA-MB-435 melanoma; 10 µM unless noted -23.1% and -44.3% | HCC-2998 colon; 10 µM unless noted -10.3% and -60.9%
10.5% (inactive) and -40.7% (active): HCT-116 colon; 10 µM unless noted
16.7% (inactive) and 4.24% (active): SW-620 colon; 10 µM unless noted

S=c1nc[nH]c2nc[nH]c12
active: MCF7 breast; 50 µM 6.35% | MCF7 breast; 750 µM 4.16% and -35.5%
inactive: T-47D breast; 10 µM unless noted 18.6% | BT-549 breast; 10 µM 62% | BT-549 breast; 50 µM 64.4% | MDA-MB-435 melanoma; 10 µM 15.3% | MDA-MB-435 melanoma; 50 µM 13.8% | SW-620 colon; 10 µM 34.6% | SW-620 colon; 50 µM 21.5% | MCF7 breast; 10 µM 10.7% | HCT-116 colon; 10 µM 19.2% | HCT-116 colon; 50 µM 28.3% | HCC-2998 colon; 10 µM 23.2% | HCC-2998 colon; 50 µM 31% | KM12 colon; 10 µM 35.4% | KM12 colon; 50 µM 14.9%

Cc1ccc(C(=O)c2ccc(C)cc2)cc1
inactive: T-47D breast; 10 µM unless noted 90.7% and 94.9% | BT-549 breast; 10 µM unless noted 92% | MDA-MB-435 melanoma; 10 µM unless noted 103% and 105% | SW-620 colon; 10 µM unless noted 104% and 101% | MCF7 breast; 10 µM unless noted 99.9% and 95.3% | HCT-116 colon; 10 µM unless noted 92.5% and 98% | HCC-2998 colon; 10 µM unless noted 87.5% and 99.8% | KM12 colon; 10 µM unless noted 102% and 108%

CCOc1ccc(/C=C\C(=O)O)cc1
inactive: T-47D breast; 10 µM unless noted 122% | BT-549 breast; 10 µM unless noted 125% | MDA-MB-435 melanoma; 10 µM unless noted 107% | SW-620 colon; 10 µM unless noted 101% | MCF7 breast; 10 µM unless noted 95.2% | HCT-116 colon; 10 µM unless noted 119% | HCC-2998 colon; 10 µM unless noted 109%

CCCCC/C(C)=N\NC(N)=S
inactive: T-47D breast; 10 µM unless noted 33.6% | BT-549 breast; 10 µM unless noted 96.7% | MDA-MB-435 melanoma; 10 µM unless noted 84.4% | SW-620 colon; 10 µM unless noted 67.5% | MCF7 breast; 10 µM unless noted 19.6% | HCT-116 colon; 10 µM unless noted 11.7% | HCC-2998 colon; 10 µM unless noted 97.8%

O=C1C=CC[C@H](/C=C/c2ccccc2)O1
24.9% (inactive) and 4.24% (active): BT-549 breast; 10 µM unless noted
17.5% (inactive) and 4.07% (active): MDA-MB-435 melanoma; 10 µM unless noted
67.9% (inactive) and 9.64% (active): T-47D breast; 10 µM unless noted
inactive: HCC-2998 colon; 10 µM unless noted 26.1% and 32.3%
active: MCF7 breast; 10 µM unless noted 0.837% and 1.92% | HCT-116 colon; 10 µM unless noted 5.79% and -18.5%
16.4% (inactive) and -39.2% (active): SW-620 colon; 10 µM unless noted

CC(=O)Nc1ccc(OC(C)=O)cc1
inactive: T-47D breast; 10 µM unless noted 78.1% and 103% | BT-549 breast; 10 µM unless noted 11.9% and 103% | SW-620 colon; 10 µM unless noted 26% and 94.2% | MCF7 breast; 10 µM unless noted 91.8%
-14.7% (active) and 104% (inactive): HCT-116 colon; 10 µM unless noted
-28.8% (active) and 112% (inactive): HCC-2998 colon; 10 µM unless noted
-29.5% (active) and 107% (inactive): MDA-MB-435 melanoma; 10 µM unless noted

O=C(N=C1C(=O)C2(CCCCC2)C2(N=C(c3ccccc3)OC2=O)C12CCCCC2)c1ccccc1 (stereo unspecified)
inactive: T-47D breast; 10 µM unless noted 35.7% | BT-549 breast; 10 µM unless noted 86.9% | MDA-MB-435 melanoma; 10 µM unless noted 89.1% | SW-620 colon; 10 µM unless noted 71.5% | MCF7 breast; 10 µM unless noted 51.3% | HCT-116 colon; 10 µM unless noted 39.5% | HCC-2998 colon; 10 µM unless noted 59.2%

OCc1cccc(F)c1
inactive: T-47D breast; 10 µM unless noted 94.6% | BT-549 breast; 10 µM unless noted 104% | MDA-MB-435 melanoma; 10 µM unless noted 98.6% | SW-620 colon; 10 µM unless noted 50% | MCF7 breast; 10 µM unless noted 62.1% | HCT-116 colon; 10 µM unless noted 55.2% | HCC-2998 colon; 10 µM unless noted 99.4% | KM12 colon; 10 µM unless noted 108%

CS/C(=C\c1ccc(C(=O)c2ccc(C)cc2)n1C)S(C)=O (stereo unspecified)
inactive: T-47D breast; 10 µM 79.7% | T-47D breast; 100 µM 47.6% | BT-549 breast; 10 µM 102% | BT-549 breast; 100 µM 47.4% | MDA-MB-435 melanoma; 10 µM 50.1% | MDA-MB-435 melanoma; 100 µM 26.9% | SW-620 colon; 10 µM 101% | SW-620 colon; 100 µM 97.4% | HCT-116 colon; 10 µM 97.1% | HCT-116 colon; 100 µM 70.9% | HCC-2998 colon; 10 µM 95.9% | HCC-2998 colon; 100 µM 87.2%

N#CC(=S)Nc1ccc(Cl)c(Cl)c1
active: BT-549 breast; 10 µM unless noted -4.25% | MDA-MB-435 melanoma; 10 µM unless noted 6.5% | MCF7 breast; 10 µM 5.23% | MCF7 breast; 100 µM -23.4% and -100% | KM12 colon; 10 µM unless noted 2.62%
inactive: T-47D breast; 10 µM unless noted 13.2% | SW-620 colon; 10 µM unless noted 19.6% | HCC-2998 colon; 10 µM unless noted 20.2%

CC(C)=NOC(C)C(=O)O (stereo unspecified)
inactive: T-47D breast; 10 µM unless noted 107% | BT-549 breast; 10 µM unless noted 98% | MDA-MB-435 melanoma; 10 µM unless noted 97.2% | SW-620 colon; 10 µM unless noted 103% | MCF7 breast; 10 µM unless noted 97% | HCT-116 colon; 10 µM unless noted 95.7% | HCC-2998 colon; 10 µM unless noted 100%
